Results reported in the supplement of paper PMC8728848.
The sample as a whole holds a higher share of the strongest signals than the screen did.

Assays:
Assay in all cases: glycan array binding signal (z-score within array); higher = stronger binding
Conditions in all cases: glycan notation: IUPAC condensed, linker removed; mutation: H262T
[1] = biological target: Fuc(a1-2)Gal(b1-3)GalNAc(a1-3)[Fuc(a1-2)]Gal(b1-4)Glc
Method in brief: (§1)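 Glycan array data came from 3228 arrays in the Consortium for Functional Glycomics database, and only arrays with an available protein sequence were kept. Glycan names were put into IUPAC-condensed notation, and columns mapping to the same glycan were averaged. The binding signal is a within-array Z-score, averaged across arrays of one protein sequence run at different concentrations or buffers and across linkers. A negative Z-score can be read as non-binding.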

[2] = biological target: Fuc(a1-2)Gal(b1-3)GlcNAc(b1-3)[Gal(b1-4)GlcNAc(b1-6)]Gal(b1-4)Glc
Method in brief: as §1

Fuc(a1-2)Gal(b1-4)GlcNAc = biological target: Fuc(a1-2)Gal(b1-4)GlcNAc
Method in brief: as §1

[3] = biological target: Fuc(a1-2)Gal(b1-4)GlcNAc(b1-6)GalNAc
Method in brief: as §1

[4] = biological target: Fuc(a1-2)Gal6S(b1-3)GlcNAc6S
Method in brief: as §1

Fuc(a1-2)[Gal(a1-3)]Gal = biological target: Fuc(a1-2)[Gal(a1-3)]Gal
Method in brief: as §1

[5] = biological target: Fuc(a1-2)[Gal(a1-3)]Gal(b1-4)GlcNAc(b1-2)Man(a1-3)[Fuc(a1-2)[Gal(a1-3)]Gal(b1-4)GlcNAc(b1-2)Man(a1-6)]Man(b1-4)GlcNAc(b1-4)GlcNAc
Method in brief: as §1

[6] = biological target: Fuc(a1-2)[Gal(a1-3)]Gal(b1-4)[Fuc(a1-3)]Glc
Method in brief: as §1

[7] = biological target: Fuc(a1-2)[GalNAc(a1-3)]Gal(b1-3)GlcNAc(b1-6)GalNAc
Method in brief: as §1

[8] = biological target: Fuc(a1-2)[GalNAc(a1-3)]Gal(b1-4)GlcNAc(b1-2)Man
Method in brief: as §1

[9] = biological target: Fuc(a1-2)[GalNAc(a1-3)]Gal(b1-4)GlcNAc(b1-6)GalNAc
Method in brief: as §1

[10] = biological target: Fuc(a1-2)[GalNAc(a1-4)]Gal(b1-4)GlcNAc
Method in brief: as §1

[11] = biological target: Fuc(a1-2)[GalNAc(b1-3)]Gal
Method in brief: as §1

Fuc(a1-4)GlcNAc = biological target: Fuc(a1-4)GlcNAc
Method in brief: as §1

Gal(a1-3)Gal = biological target: Gal(a1-3)Gal
Method in brief: as §1

[12] = biological target: Gal(a1-3)Gal(b1-3)GlcNAc(b1-6)GalNAc
Method in brief: as §1

[13] = biological target: Gal(a1-3)Gal(b1-4)GlcNAc(b1-2)Man
Method in brief: as §1

[14] = biological target: Gal(a1-3)Gal(b1-4)GlcNAc(b1-6)GalNAc
Method in brief: as §1

[15] = biological target: Gal(a1-4)Gal(b1-4)GlcNAc(b1-2)Man(a1-3)[Gal(a1-4)Gal(b1-4)GlcNAc(b1-2)Man(a1-6)]Man(b1-4)GlcNAc(b1-4)GlcNAc
Method in brief: as §1

[16] = biological target: Gal(b1-3)GlcNAc(b1-6)GalNAc
Method in brief: as §1

[17] = biological target: Gal(b1-3)[Fuc(a1-4)]GlcNAc(b1-2)Man
Method in brief: as §1

Gal(b1-4)Glc6S = biological target: Gal(b1-4)Glc6S
Method in brief: as §1

[18] = biological target: Gal(b1-4)GlcNAc(a1-6)Gal(b1-4)GlcNAc
Method in brief: as §1

[19] = biological target: Gal(b1-4)GlcNAc(b1-2)[Gal(b1-4)GlcNAc(b1-4)]Man(a1-3)[GlcNAc(b1-4)][Gal(b1-4)GlcNAc(b1-2)[Gal(b1-4)GlcNAc(b1-6)]Man(a1-6)]Man(b1-4)GlcNAc(b1-4)GlcNAc
Method in brief: as §1

[20] = biological target: Gal(b1-4)GlcNAc(b1-3)Gal(b1-4)GlcNAc(b1-3)Gal(b1-4)GlcNAc(b1-2)Man(a1-3)[Gal(b1-4)GlcNAc(b1-3)Gal(b1-4)GlcNAc(b1-3)Gal(b1-4)GlcNAc(b1-2)Man(a1-6)]Man(b1-4)GlcNAc(b1-4)GlcNAc
Method in brief: as §1

[21] = biological target: Gal(b1-4)GlcNAc(b1-3)Gal(b1-4)GlcNAc(b1-3)GalNAc
Method in brief: as §1

[22] = biological target: Gal(b1-4)GlcNAc(b1-6)Gal(b1-4)GlcNAc
Method in brief: as §1

[23] = biological target: Gal(b1-4)GlcNAc(b1-6)GalNAc
Method in brief: as §1

[24] = biological target: Gal(b1-4)GlcNAc(b1-6)[Gal(b1-4)GlcNAc(b1-3)]GalNAc
Method in brief: as §1

Gal3S(b1-3)GlcNAc = biological target: Gal3S(b1-3)GlcNAc
Method in brief: as §1

GalNAc(b1-3)GlcNAc = biological target: GalNAc(b1-3)GlcNAc
Method in brief: as §1

[25] = biological target: GlcA3S(b1-3)Gal(b1-4)GlcNAc(b1-3)Gal(b1-4)Glc
Method in brief: as §1

[26] = biological target: GlcNAc(a1-4)Gal(b1-4)GlcNAc
Method in brief: as §1

[27] = biological target: GlcNAc(b1-2)[GlcNAc(b1-6)]Man(a1-6)[GlcNAc(b1-2)Man(a1-3)]Man(b1-4)GlcNAc(b1-4)[Fuc(a1-6)]GlcNAc
Method in brief: as §1

GlcNAc(b1-3)Gal = biological target: GlcNAc(b1-3)Gal
Method in brief: as §1

[28] = biological target: GlcNAc(b1-3)Gal(b1-3)GalNAc
Method in brief: as §1

[29] = biological target: GlcNAc(b1-3)Gal(b1-4)GlcNAc(b1-3)Gal(b1-4)GlcNAc(b1-3)Gal(b1-4)GlcNAc(b1-2)[GlcNAc(b1-3)Gal(b1-4)GlcNAc(b1-3)Gal(b1-4)GlcNAc(b1-3)Gal(b1-4)GlcNAc(b1-6)]Man(a1-6)[GlcNAc(b1-3)Gal(b1-4)GlcNAc(b1-3)Gal(b1-4)GlcNAc(b1-3)Gal(b1-4)GlcNAc(b1-2)Man(a1-3)]Man(b1-4)GlcNAc(b1-4)[Fuc(a1-6)]GlcNAc
Method in brief: as §1

[30] = biological target: GlcNAc(b1-4)GlcNAc(b1-4)GlcNAc(b1-4)GlcNAc(b1-4)GlcNAc(b1-4)GlcNAc
Method in brief: as §1

GlcNAc(b1-6)GalNAc = biological target: GlcNAc(b1-6)GalNAc
Method in brief: as §1

Kdn(a2-3)Gal(b1-3)GalNAc = biological target: Kdn(a2-3)Gal(b1-3)GalNAc
Method in brief: as §1

Kdn(a2-3)Gal(b1-4)GlcNAc = biological target: Kdn(a2-3)Gal(b1-4)GlcNAc
Method in brief: as §1

[31] = biological target: Man(a1-3)[Man(a1-6)]Man(a1-6)[Man(a1-2)Man(a1-3)]Man(b1-4)GlcNAc(b1-4)GlcNAc
Method in brief: as §1

Man(b1-4)GlcNAc = biological target: Man(b1-4)GlcNAc
Method in brief: as §1

[32] = biological target: Neu5Ac(a2-3)Gal(b1-3)GalNAc
Method in brief: as §1

[33] = biological target: Neu5Ac(a2-3)Gal(b1-3)GalNAc6S
Method in brief: as §1

[34] = biological target: Neu5Ac(a2-3)Gal(b1-3)GlcNAc
Method in brief: as §1

[35] = biological target: Neu5Ac(a2-3)Gal(b1-4)GlcNAc(b1-2)Man(a1-3)[Neu5Ac(a2-3)Gal(b1-4)GlcNAc(b1-2)Man(a1-6)]Man(b1-4)GlcNAc(b1-4)GlcNAc
Method in brief: as §1

[36] = biological target: Neu5Ac(a2-3)Gal(b1-4)GlcNAc(b1-6)GalNAc
Method in brief: as §1

[37] = biological target: Neu5Ac(a2-3)Gal6S(b1-4)GlcNAc
Method in brief: as §1

[38] = biological target: Neu5Ac(a2-3)Gal6S(b1-4)[Fuc(a1-3)]GlcNAc
Method in brief: as §1

[39] = biological target: Neu5Ac(a2-3)GalNAc(b1-4)GlcNAc
Method in brief: as §1

[40] = biological target: Neu5Ac(a2-6)Gal(b1-4)GlcNAc(b1-2)Man(a1-6)[Gal(b1-4)GlcNAc(b1-2)Man(a1-3)]Man(b1-4)GlcNAc(b1-4)GlcNAc
Method in brief: as §1

[41] = biological target: Neu5Ac(a2-6)Gal(b1-4)GlcNAc(b1-3)Gal(b1-3)GlcNAc
Method in brief: as §1

[42] = biological target: Neu5Ac(a2-6)Gal(b1-4)GlcNAc(b1-3)Gal(b1-4)GlcNAc(b1-3)[Neu5Ac(a2-6)Gal(b1-4)GlcNAc(b1-3)Gal(b1-4)GlcNAc(b1-6)]GalNAc
Method in brief: as §1

[43] = biological target: Neu5Ac(a2-6)Gal(b1-4)GlcNAc(b1-3)Gal(b1-4)GlcNAc(b1-6)[Gal(b1-3)]GalNAc
Method in brief: as §1

[44] = biological target: Neu5Ac(a2-6)GalNAc(b1-4)GlcNAc6S
Method in brief: as §1

[45] = biological target: Neu5Ac(a2-6)GlcNAc(b1-4)GlcNAc(b1-4)GlcNAc
Method in brief: as §1

[46] = biological target: Neu5Ac9Ac(a2-3)Gal(b1-3)GlcNAc
Method in brief: as §1

[47] = biological target: Neu5Gc(a2-3)Gal(b1-4)GlcNAc
Method in brief: as §1

B1: MGL6A (Homo sapiens) (protein)
chain: MTRTYENFQYLENKVKVQGFKNGPLPLQSLLQRLCSGPCHLLLSLGLGLLLLVIICVVGFQNSKFQRDLVTLRTDFSNFTSNTVAEIQALTSQGSSLEETIASLKAEVEGFKQERQAVHSEMLLRVQQLVQDLKKLTCQVATLNNNGEEASTEGTCCPVNWVEHQDSCYWFSHSGMSWAEAEKYCQLKNAHLVVINSREEQNFVQKYLGSAYTWMGLSDPEGAWKWVDGTDYATGFQNWKPGQPDDWQGHGLGGGEDCAHFTPDGRWNDDVCQRPYHWVCEAGLGQTSQESH
glycan array binding signal (z-score) [1]: -0.173 | glycan array binding signal (z-score) [2]: -0.175 | glycan array binding signal (z-score) (Fuc(a1-2)Gal(b1-4)GlcNAc): -0.174 | glycan array binding signal (z-score) [3]: 7.25 | glycan array binding signal (z-score) [4]: -0.154 | glycan array binding signal (z-score) (Fuc(a1-2)[Gal(a1-3)]Gal): -0.171 | glycan array binding signal (z-score) [5]: -0.165 | glycan array binding signal (z-score) [6]: -0.177 | glycan array binding signal (z-score) [7]: 5.97 | glycan array binding signal (z-score) [8]: -0.176 | glycan array binding signal (z-score) [9]: 5.98 | glycan array binding signal (z-score) [10]: 4.51 | glycan array binding signal (z-score) [11]: 5.17 | glycan array binding signal (z-score) (Fuc(a1-4)GlcNAc): -0.173 | glycan array binding signal (z-score) (Gal(a1-3)Gal): -0.171 | glycan array binding signal (z-score) [12]: 7.68 | glycan array binding signal (z-score) [13]: -0.18 | glycan array binding signal (z-score) [14]: 7.07 | glycan array binding signal (z-score) [15]: -0.168 | glycan array binding signal (z-score) [16]: 6.2 | glycan array binding signal (z-score) [17]: -0.169 | glycan array binding signal (z-score) (Gal(b1-4)Glc6S): -0.172 | glycan array binding signal (z-score) [18]: -0.172 | glycan array binding signal (z-score) [19]: -0.197 | glycan array binding signal (z-score) [20]: -0.169 | glycan array binding signal (z-score) [21]: -0.172 | glycan array binding signal (z-score) [22]: -0.172 | glycan array binding signal (z-score) [23]: 3.65 | glycan array binding signal (z-score) [24]: -0.172 | glycan array binding signal (z-score) (Gal3S(b1-3)GlcNAc): -0.208 | glycan array binding signal (z-score) (GalNAc(b1-3)GlcNAc): 0.976 | glycan array binding signal (z-score) [25]: -0.178 | glycan array binding signal (z-score) [26]: -0.173 | glycan array binding signal (z-score) [27]: -0.173 | glycan array binding signal (z-score) (GlcNAc(b1-3)Gal): -0.178 | glycan array binding signal (z-score) [28]: -0.166 | glycan array binding signal (z-score) [29]: -0.162 | glycan array binding signal (z-score) [30]: -0.175 | glycan array binding signal (z-score) (GlcNAc(b1-6)GalNAc): 5.17 | glycan array binding signal (z-score) (Kdn(a2-3)Gal(b1-3)GalNAc): -0.176 | glycan array binding signal (z-score) (Kdn(a2-3)Gal(b1-4)GlcNAc): -0.161 | glycan array binding signal (z-score) [31]: -0.153 | glycan array binding signal (z-score) (Man(b1-4)GlcNAc): -0.172 | glycan array binding signal (z-score) [32]: -0.16 | glycan array binding signal (z-score) [33]: -0.171 | glycan array binding signal (z-score) [34]: -0.176 | glycan array binding signal (z-score) [35]: -0.123 | glycan array binding signal (z-score) [36]: 6.48 | glycan array binding signal (z-score) [37]: -0.173 | glycan array binding signal (z-score) [38]: -0.177 | glycan array binding signal (z-score) [39]: -0.169 | glycan array binding signal (z-score) [40]: -0.172 | glycan array binding signal (z-score) [41]: -0.175 | glycan array binding signal (z-score) [42]: -0.172 | glycan array binding signal (z-score) [43]: -0.166 | glycan array binding signal (z-score) [44]: -0.176 | glycan array binding signal (z-score) [45]: -0.175 | glycan array binding signal (z-score) [46]: -0.175 | glycan array binding signal (z-score) [47]: -0.175
